The source of these data is PubChem BioAssay AID504652 (National Center for Advancing Translational Sciences (NCATS), 2011).

The campaign covered roughly 360,000 compounds. About 11,000 (3.1%) were called active. Rule as the data show it: active = activity change below about -30%; inactive = the rest. Shown is part of a subset that was picked to be rich in actives.
% is scaled to controls: 0 for no effect and ±100 for the full control effect.

Sequence of D(1A) dopamine receptor (Homo sapiens) (P21728 whole entry, looked up): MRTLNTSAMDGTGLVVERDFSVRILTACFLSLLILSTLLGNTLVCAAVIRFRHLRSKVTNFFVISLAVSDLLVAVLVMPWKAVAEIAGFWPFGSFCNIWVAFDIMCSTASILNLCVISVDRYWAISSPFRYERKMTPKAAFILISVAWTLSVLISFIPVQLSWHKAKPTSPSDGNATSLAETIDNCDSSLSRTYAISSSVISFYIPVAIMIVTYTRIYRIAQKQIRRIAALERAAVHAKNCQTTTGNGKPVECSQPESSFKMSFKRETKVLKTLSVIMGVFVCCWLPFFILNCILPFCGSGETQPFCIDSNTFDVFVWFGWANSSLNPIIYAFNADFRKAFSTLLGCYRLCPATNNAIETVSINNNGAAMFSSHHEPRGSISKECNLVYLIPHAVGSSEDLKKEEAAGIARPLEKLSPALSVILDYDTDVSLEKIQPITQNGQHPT

The experiment deals with D(1A) dopamine receptor (Homo sapiens) (UniProt P21728). The experiment can be described thus: Antagonist of Human D 1 Dopamine Receptor: qHTS. Conditions: HEK293 TREx D1 cells, calcium flux, dopamine EC80; at 10 µM; active compounds read low. The method, boiled down:
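Inducible Hek293 Trex D1 cells (tetracycline, overnight, 30 C). Calcium dye 30–90 min RT. Antagonist mode: EC80 dopamine added after 180 s compound read.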
A general note: In qHTS, concentration-response curves come from the screen itself.
Take `CCn1cc(C(=O)NCc2ccccc2)c(=O)c2cc(S(=O)(=O)N3CCCCC3)ccc21`: the activity change, negative = inhibition was 1.17% (inactive).
Turning to `Cn1cc(CNC(=O)c2ccc(OC3CCN(Cc4ccccn4)CC3)cc2)cn1`, the activity change, negative = inhibition was -41.2% (active).
The value for `CCOC(=O)c1ccc(NNC(C)=O)c([N+](=O)[O-])c1` was -8.63% (inactive); that for `Fc1cccc(-n2ncc3c2ncn2nc(-c4ccccc4Cl)nc32)c1` was -8.03% (inactive).
The figure for `COc1ccc2[nH]c3c(c2c1)CCN(C(=O)CCC1CCCC1)C3c1ccc(F)cc1` (stereo not given) is -3.48% (inactive); for `CCCCNc1ccc(-c2nc(-c3ccncc3)no2)cc1[N+](=O)[O-]` it is 10.8% (inactive); for `O=C(CSc1ccc(-c2ccccc2)nn1)NCC1CCCO1` (stereo not given) it is 5.37% (inactive).
Consider `O=C(c1ccccc1F)N1CCC(c2nc3c(nnn3Cc3cccc(F)c3)c(=O)[nH]2)CC1`, for which the activity change, negative = inhibition is 0.447% (inactive).
On to `Cc1cc(Cl)ccc1OCCCC(=O)NCc1ccncc1`, for which the activity change, negative = inhibition is -15.1% (inactive).
In the case of `COc1ccc(C(=O)C2CCCN(S(=O)(=O)c3cccc(C)c3)C2)c(C)c1` (stereo not given), the activity change, negative = inhibition was 2.24% (inactive).
The value for `COC(=O)c1c(C)[nH]c(C(=O)/C=C/c2ccc(Cl)cc2)c1C` was -47.4% (active); that for `Cc1ccc(-c2cc(N)n(Cc3cccc(Cl)c3)n2)cc1` was -6.88% (inactive); that for `Cc1ccc2[nH]cc(CCNC(=O)C3CCCCC3)c2c1` was -23.8% (inactive).
As for `COc1cc(/C=C2\CCCc3c2nc2ccccc2c3C(=O)O)cc(Cl)c1O`, the activity change, negative = inhibition was -14.9% (inactive).
For `O=C(CSc1nnc(-c2c[nH]c3ccccc23)n1-c1ccc(F)cc1)NCc1ccco1`, the activity change, negative = inhibition was 3.17% (inactive).
In the case of `O=C(O)c1ccc(Nc2nc(-c3ccccc3)c3cc(Br)ccc3n2)cc1`, the activity change, negative = inhibition is -12.9% (inactive).
As for `CCCCCCCCCCCC(=O)O`, the activity change, negative = inhibition is -4.71% (inactive).
Turning to `CN(Cc1ccccc1)CC(O)COc1ccc(CNCc2cc3ccccc3s2)cc1` (stereo not given), the activity change, negative = inhibition was -41.2% (active).
In the case of `Cc1cccc(N2CCN(C(=O)CCSCc3ccccc3F)CC2)c1C`, the activity change, negative = inhibition was 10% (inactive).
The figure for `CCCC12CN3CC(CCC)(CN(C1)C3c1c[nH]c3ccc(OC)cc13)C2=O` (stereo not given) is -7% (inactive).
As for `CC(C)c1ccc(NC(=O)C2CCN(c3nc(-c4ccc(C(C)C)cc4)no3)CC2)cc1`, the activity change, negative = inhibition was -20.6% (inactive).
For `O=S(=O)(NC1CCN(S(=O)(=O)c2ccc3c(c2)OCCO3)CC1)c1c(F)cccc1F`, the activity change, negative = inhibition is -30.3% (active).
As to `CCCCOc1ccc(CSC(=N)N)cc1[N+](=O)[O-]`, the activity change, negative = inhibition is 25.1% (inactive).
The figure for `COc1ccc(-c2c(C)c3ccc(O)c(CN4CCN(C)CC4)c3oc2=O)cc1OC` is -44.5% (active); for `CCN(CC)S(=O)(=O)c1nnc(NC(=O)COc2ccccc2Cl)s1` it is 1.29% (inactive); for `O=C(CSc1ccc([N+](=O)[O-])cn1)Nc1ccc(N2CCOCC2)cc1` it is 0.609% (inactive).
Regarding `O=C(Nc1ccccc1)OCc1cc(-c2ccc(Cl)cc2)on1`, the activity change, negative = inhibition was -32.2% (active).
With `COc1ccc(S(=O)(=O)N2CCOCC2)c(C)c1C`, the activity change, negative = inhibition is -50.9% (active).
Regarding `COc1cccc(C2/C(=C(/O)c3ccncc3)C(=O)C(=O)N2CCCN(C)C)c1` (stereo not given), the activity change, negative = inhibition was -21.5% (inactive).
In the case of `CCOC(=O)c1cccc(NS(=O)(=O)c2c(C(=O)N3CCCCCC3)c(C)n(C)c2C)c1`, the activity change, negative = inhibition was 14.9% (inactive).
As for `CCCCN(CCCNC(=O)c1cc(Nc2ccccc2OC)nc2ccccc12)c1ccccc1`, the activity change, negative = inhibition was -1.02% (inactive).
Take `O=C(Nc1ccc(F)cc1)N1CCCC(c2nc3c(nnn3Cc3ccccc3Cl)c(=O)[nH]2)C1` (stereo not given): the activity change, negative = inhibition was 2.43% (inactive).
The figure for `COc1cccc(C(=O)NC2CCN(C#N)CC2)c1` is 4.13% (inactive); for `O=C(/C=C/c1ccc([N+](=O)[O-])cc1)NCCSCc1ccco1` it is -97.8% (active).
Consider `Cc1ccc(O)c(NC(=S)NC(=O)COc2ccc(Br)cc2)c1`, for which the activity change, negative = inhibition is -46.3% (active).
For the compound `CCOC(=O)Cc1ccc(NC(=O)Nc2c[nH]c(=O)[nH]c2=O)cc1`, the activity change, negative = inhibition is 0.423% (inactive).
Take `O=C(NNC(=O)c1ccc(-n2cncn2)c([N+](=O)[O-])c1)c1ccccc1`: the activity change, negative = inhibition is -5.21% (inactive).
Regarding `Cc1ccc(NS(=O)(=O)c2ccc(C(=O)NCCCN3CCOCC3)cc2)cc1`, the activity change, negative = inhibition was 26.5% (inactive).
On to `Cc1cccc(OCCSc2nc3ccc(NC(=O)COc4ccccc4C)cc3s2)c1`, for which the activity change, negative = inhibition is 5.79% (inactive).
The figure for `COc1ccc([C@H]2CC(=O)C=C(c3ccc(OC(F)(F)F)cc3)C2)cc1OC` is -5.99% (inactive); for `NC(=O)NC(=O)C(OC(=O)CCNS(=O)(=O)c1ccccc1)c1ccccc1` (stereo not given) it is -53% (active); for `COc1cc(NC(=O)c2nn(-c3ccc(C)cc3)c(=O)c3c2c2ccccc2n3C)cc(OC)c1OC` it is -20.1% (inactive).
On to `CCn1c(SCc2cc(=O)n3ccsc3n2)nc2ccccc21`, for which the activity change, negative = inhibition was -2.02% (inactive).
As for `c1ccc(-c2cc3c(NCC4COc5ccccc5O4)ncnc3s2)cc1` (stereo not given), the activity change, negative = inhibition is -18.9% (inactive).
`COc1cc(-n2c(C)nc3cc(C(=O)NCc4ccco4)ccc32)cc(OC)c1OC`: the activity change, negative = inhibition was -14.8% (inactive).
Turning to `CC(C)(C)NC(=O)NC(=O)COC(=O)Cc1ccc(Cl)cc1Cl`, the activity change, negative = inhibition was -36.3% (active).
For the compound `O=C(Nc1ccc(F)cc1)C(=O)c1cn(CC(=O)N2CCOCC2)c2ccccc12`, the activity change, negative = inhibition was 0.328% (inactive).
Take `Cc1ccc(S(=O)(=O)N2CCCC(C(=O)N3CCN(C)CC3)C2)cc1` (stereo not given): the activity change, negative = inhibition was 10.2% (inactive).
Consider `Cc1ccccc1OCCSc1nc2ccc(NC(=O)c3ccco3)cc2s1`, for which the activity change, negative = inhibition was -30% (inactive).
As to `CCN1CCN(c2ncc3c(n2)CC(c2ccccc2O)CC3=O)CC1` (stereo not given), the activity change, negative = inhibition was 0.271% (inactive).
The value for `N#C/C(=C\c1cccc(F)c1)c1nc(-c2cc3c(ccc4ccccc43)oc2=O)cs1` was -2.97% (inactive); that for `Cn1ncc(N2CCN(S(=O)(=O)c3ccc(Br)cc3)CC2)c(Cl)c1=O` was -30.4% (active).
`COc1ccc(-c2nn(CC(=O)NC3CCCC3)c3c2cnc2ccc(F)cc23)cc1`: the activity change, negative = inhibition is -17.2% (inactive).
As to `Cc1cccc(C(=O)Nc2ccc(-c3nc4ncccc4o3)cc2C)c1`, the activity change, negative = inhibition is -4.33% (inactive).
On to `O=C(CS(=O)(=O)c1cccc2nsnc12)N1CCN(c2cccc(Cl)c2)CC1`, for which the activity change, negative = inhibition is -13.7% (inactive).
The value for `CC(=O)Nc1ccc(/C=N/Nc2ccc(C(=O)c3c(C)cc4ccccn34)cc2[N+](=O)[O-])cc1` was -18.5% (inactive).
For `O=C(CSc1ccccc1F)NC1CCS(=O)(=O)C1` (stereo not given), the activity change, negative = inhibition is 2.27% (inactive).
`CCN1CCN(CCCNC(=O)c2ccc3c(c2)sc2nc(-c4ccc(OC)cc4)cn23)CC1`: the activity change, negative = inhibition is -14.6% (inactive).
Regarding `Cc1nc2cc(NC(=O)Nc3cccc(F)c3)ccc2n1C`, the activity change, negative = inhibition was -4.15% (inactive).
The value for `CN(Cc1ccccc1)c1ccc(-c2nc(-c3ccccc3)no2)cc1[N+](=O)[O-]` was -53.5% (active).
For the compound `COc1cccc2c1cc1c(=O)n(CC(=O)N3CCN(c4ccccc4)CC3)nc(C)n12`, the activity change, negative = inhibition is -3.55% (inactive).
Turning to `O=C(COc1ccccc1)N1CCN=C1SCc1cccc(F)c1`, the activity change, negative = inhibition is -31.4% (active).
The figure for `CCOC(=O)C(=CNNc1ccsc1C(=O)OC)C(=O)OCC` is 12.1% (inactive); for `COc1ccc(N2CCN(C(=O)c3ccc(N4CCCCS4(=O)=O)cc3)CC2)cc1` it is -28.7% (inactive); for `CCCCc1nn2c(=O)cc(COC(=O)c3cccc(NC(=O)COc4ccccc4)c3)nc2s1` it is -12.5% (inactive).
For `Cc1ccc(NC(=O)CCCn2c(=O)c3cccn3c3ccccc32)cc1Cl`, the activity change, negative = inhibition was -14.3% (inactive).
Take `CCn1c2ccccc2c2nnc(SCC(=O)O)nc21`: the activity change, negative = inhibition is 6.1% (inactive).
For `O=C(NCCCN1CCOCC1)c1ccccc1NS(=O)(=O)c1ccc(F)cc1`, the activity change, negative = inhibition is -51.4% (active).
On to `CC(C)(COC(=O)Nc1ccccc1)COC(=O)Nc1ccccc1`, for which the activity change, negative = inhibition was -3.78% (inactive).
For `COc1cc(OC)c(OC)cc1/C=C/c1nc2ccccc2c(=O)n1-c1ccc(Br)c(C)c1`, the activity change, negative = inhibition was 0.553% (inactive).
As for `COc1ccc(C)cc1Nc1nc2ccccc2c2nnc(C)n12`, the activity change, negative = inhibition is 1.83% (inactive).
Consider `CCCc1nn2c(=O)cc(COC(=O)c3ccc(NC(=O)COc4ccc(F)cc4)cc3)nc2s1`, for which the activity change, negative = inhibition is -16.4% (inactive).
Regarding `O=C(CCC1CCCC1)N=C1SC2CS(=O)(=O)CC2N1Cc1ccccc1` (stereo not given), the activity change, negative = inhibition is -43% (active).
On to `Cc1cccc(-n2nc3c(c2NC(=O)c2cc4ccccc4o2)CS(=O)(=O)C3)c1`, for which the activity change, negative = inhibition is -49.1% (active).
`O=C1CCCc2cc(S(=O)(=O)N3CCCC(C(=O)NCc4ccccc4)C3)ccc2N1` (stereo not given): the activity change, negative = inhibition is -3.91% (inactive).
On to `Cc1ccc(OCC(=O)OCc2cc(=O)n3nc(C4CC4)sc3n2)cc1C`, for which the activity change, negative = inhibition is 5.56% (inactive).
`CC(C)Oc1ccc(CN2CCC(n3nccc3NC(=O)c3cccnc3)CC2)cc1`: the activity change, negative = inhibition was 8.77% (inactive).
For `NS(=O)(=O)c1ccc(NC(=O)C(=O)Nc2ccc3nc4n(c(=O)c3c2)CCCCC4)cc1`, the activity change, negative = inhibition is -3.24% (inactive).
`O=C(c1ccc(Br)o1)N1CCN(CCOc2ccccc2)CC1`: the activity change, negative = inhibition was 3.56% (inactive).
With `Cc1cc(C)n(-c2c(F)c(F)c(COC(=O)c3ccccc3)c(F)c2F)n1`, the activity change, negative = inhibition is -44% (active).
Consider `Cn1c(CNC(=O)c2ccccc2F)nnc1SCc1ccc(F)cc1`, for which the activity change, negative = inhibition is 26.9% (inactive).
For `O=S(=O)(NCCOc1cccc2cccnc12)c1ccc(F)cc1`, the activity change, negative = inhibition is 6.87% (inactive).
Turning to `CCOc1ccc(-c2cc3c(=O)n(CC(=O)NCc4ccc(OC)cc4)ccn3n2)cc1`, the activity change, negative = inhibition was 8.73% (inactive).
`Cc1ccc2ccc3c(c2n1)NS(=O)(=O)c1ccccc1-3`: the activity change, negative = inhibition was 8.65% (inactive).
In the case of `CCn1ccnc1CN(C)C(=O)c1cc(COc2ccc(Cl)cc2OC)on1`, the activity change, negative = inhibition is -3.88% (inactive).
For `Cc1ccc2c(cnn2C(=O)CCC(=O)NC2CCCC2)c1`, the activity change, negative = inhibition is -47.2% (active).
For the compound `COc1ccc(Cn2cc(C(=O)c3ccc(C)cc3)c(=O)c3cc(OC)c(OC)cc32)cc1`, the activity change, negative = inhibition was -0.034% (inactive).
Consider `Cc1ccc(-n2ncc(C(=O)N(C)Cc3ccccc3)c2-n2cccc2)cc1`, for which the activity change, negative = inhibition is -9.92% (inactive).
Regarding `Cc1nn(CC(=O)NCCc2ccccc2)c(=O)c2c1sc1ccccc12`, the activity change, negative = inhibition is -1.1% (inactive).
For `O=C(NCCCN1CCCC1=O)c1ccc(S(=O)(=O)Nc2ccccc2)cc1`, the activity change, negative = inhibition is 4.25% (inactive).
